In ChEMBL document CHEMBL2218924, “A broad activity screen in support of a chemogenomic map for kinase signalling research and drug discovery” (Biochem J, 2013) one finds residual activity data, which are given here for 4 molecules.

The structures appear in SMILES notation.

Test [1] deals with Death-associated protein kinase 1 (Homo sapiens) (UniProt P53355). Conditions: at 10 µM.
For test [2], the target named is Death-associated protein kinase 2 (Homo sapiens) (UniProt Q9UIK4). Conditions: at 1 µM.
Death-associated protein kinase 2 (Homo sapiens), sequence (Q9UIK4 whole entry, looked up): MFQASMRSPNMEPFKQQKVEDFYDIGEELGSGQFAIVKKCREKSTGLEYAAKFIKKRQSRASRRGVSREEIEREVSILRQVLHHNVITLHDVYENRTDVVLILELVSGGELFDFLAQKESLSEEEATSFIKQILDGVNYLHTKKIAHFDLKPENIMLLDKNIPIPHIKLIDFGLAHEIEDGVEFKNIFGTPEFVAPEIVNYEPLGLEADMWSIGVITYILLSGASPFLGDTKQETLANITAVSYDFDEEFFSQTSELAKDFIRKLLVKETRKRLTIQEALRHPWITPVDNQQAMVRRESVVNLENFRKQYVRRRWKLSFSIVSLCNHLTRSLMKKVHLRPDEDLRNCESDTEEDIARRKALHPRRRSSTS
Test [3] shares this target. To be noted: at 10 µM.
For test [4], the target named is T1, Serine/threonine-protein kinase DCLK2 (Homo sapiens) (UniProt Q8N568).
T1 sequence (whole entry): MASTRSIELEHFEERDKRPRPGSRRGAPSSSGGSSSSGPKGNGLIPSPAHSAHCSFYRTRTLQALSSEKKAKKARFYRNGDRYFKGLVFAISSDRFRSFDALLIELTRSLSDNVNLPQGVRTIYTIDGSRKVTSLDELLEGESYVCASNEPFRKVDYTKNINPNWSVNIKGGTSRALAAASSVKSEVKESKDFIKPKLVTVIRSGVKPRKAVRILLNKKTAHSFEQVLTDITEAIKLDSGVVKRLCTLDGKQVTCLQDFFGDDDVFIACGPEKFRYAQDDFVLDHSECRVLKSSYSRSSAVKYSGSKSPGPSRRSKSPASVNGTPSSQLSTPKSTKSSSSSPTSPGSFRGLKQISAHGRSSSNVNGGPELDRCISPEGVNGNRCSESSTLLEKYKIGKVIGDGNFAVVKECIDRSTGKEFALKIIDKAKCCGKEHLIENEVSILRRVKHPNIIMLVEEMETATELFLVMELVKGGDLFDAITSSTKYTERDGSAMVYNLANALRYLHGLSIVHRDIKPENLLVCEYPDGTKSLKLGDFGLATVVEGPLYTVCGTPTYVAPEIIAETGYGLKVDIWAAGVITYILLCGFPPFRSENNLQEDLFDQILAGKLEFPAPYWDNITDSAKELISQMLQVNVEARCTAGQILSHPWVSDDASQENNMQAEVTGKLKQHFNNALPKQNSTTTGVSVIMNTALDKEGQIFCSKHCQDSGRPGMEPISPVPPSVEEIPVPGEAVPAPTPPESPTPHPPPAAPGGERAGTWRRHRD
To be noted: at 1 µM.

Test [5] has as its target T1, Serine/threonine-protein kinase DCLK2 (Homo sapiens). To be noted: at 10 µM.
Test [6] concerns the target T2, Discoidin domain-containing receptor 2 (Homo sapiens) (UniProt Q16832).
T2 sequence (whole entry): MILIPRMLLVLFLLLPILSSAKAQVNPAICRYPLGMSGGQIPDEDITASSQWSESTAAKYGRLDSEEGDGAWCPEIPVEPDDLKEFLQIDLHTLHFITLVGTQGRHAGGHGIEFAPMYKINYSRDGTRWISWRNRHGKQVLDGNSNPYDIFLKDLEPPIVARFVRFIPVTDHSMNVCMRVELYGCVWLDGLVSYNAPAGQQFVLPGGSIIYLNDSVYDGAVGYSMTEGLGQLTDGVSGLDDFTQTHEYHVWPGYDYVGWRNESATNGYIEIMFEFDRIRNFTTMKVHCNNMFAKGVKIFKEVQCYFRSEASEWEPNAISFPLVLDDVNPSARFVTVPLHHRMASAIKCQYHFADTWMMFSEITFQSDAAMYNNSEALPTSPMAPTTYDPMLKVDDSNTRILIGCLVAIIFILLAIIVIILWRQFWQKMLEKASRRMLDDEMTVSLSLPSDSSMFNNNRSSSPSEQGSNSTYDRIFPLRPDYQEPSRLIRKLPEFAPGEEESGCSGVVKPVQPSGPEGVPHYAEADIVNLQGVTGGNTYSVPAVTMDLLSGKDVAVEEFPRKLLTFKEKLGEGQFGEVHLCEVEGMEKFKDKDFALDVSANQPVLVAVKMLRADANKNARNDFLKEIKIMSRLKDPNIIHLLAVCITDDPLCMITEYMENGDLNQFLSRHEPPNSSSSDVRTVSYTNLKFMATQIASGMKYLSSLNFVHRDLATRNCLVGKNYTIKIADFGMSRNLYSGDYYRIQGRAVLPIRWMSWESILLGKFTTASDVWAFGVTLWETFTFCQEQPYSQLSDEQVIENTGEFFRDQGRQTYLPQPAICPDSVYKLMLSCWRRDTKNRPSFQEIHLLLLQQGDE
Conditions: at 1 µM.

In test [7] the target is T2, Discoidin domain-containing receptor 2 (Homo sapiens). To be noted: at 10 µM.
The target of test [8] is T3, Myotonin-protein kinase (Homo sapiens) (UniProt Q09013).
T3 sequence (whole entry): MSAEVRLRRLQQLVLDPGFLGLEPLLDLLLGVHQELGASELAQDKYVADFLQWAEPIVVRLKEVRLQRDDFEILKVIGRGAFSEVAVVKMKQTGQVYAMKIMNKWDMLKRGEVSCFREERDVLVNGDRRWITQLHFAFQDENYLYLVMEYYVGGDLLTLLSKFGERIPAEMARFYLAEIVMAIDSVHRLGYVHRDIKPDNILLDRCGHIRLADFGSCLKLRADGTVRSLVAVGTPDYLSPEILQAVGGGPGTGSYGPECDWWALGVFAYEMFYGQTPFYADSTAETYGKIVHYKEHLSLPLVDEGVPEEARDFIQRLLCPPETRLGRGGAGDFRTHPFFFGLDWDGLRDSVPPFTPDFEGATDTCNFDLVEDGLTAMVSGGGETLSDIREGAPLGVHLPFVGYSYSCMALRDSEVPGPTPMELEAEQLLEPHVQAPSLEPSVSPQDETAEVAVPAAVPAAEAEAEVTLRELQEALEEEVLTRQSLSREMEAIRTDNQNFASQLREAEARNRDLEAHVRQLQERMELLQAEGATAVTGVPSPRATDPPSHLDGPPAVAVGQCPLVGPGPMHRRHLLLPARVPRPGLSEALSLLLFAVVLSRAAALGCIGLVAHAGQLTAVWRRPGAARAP
To be noted: at 10 µM.

Test [9] has as its target T4, Dual specificity tyrosine-phosphorylation-regulated kinase 2 (Homo sapiens) (UniProt Q92630).
T4 sequence (whole entry): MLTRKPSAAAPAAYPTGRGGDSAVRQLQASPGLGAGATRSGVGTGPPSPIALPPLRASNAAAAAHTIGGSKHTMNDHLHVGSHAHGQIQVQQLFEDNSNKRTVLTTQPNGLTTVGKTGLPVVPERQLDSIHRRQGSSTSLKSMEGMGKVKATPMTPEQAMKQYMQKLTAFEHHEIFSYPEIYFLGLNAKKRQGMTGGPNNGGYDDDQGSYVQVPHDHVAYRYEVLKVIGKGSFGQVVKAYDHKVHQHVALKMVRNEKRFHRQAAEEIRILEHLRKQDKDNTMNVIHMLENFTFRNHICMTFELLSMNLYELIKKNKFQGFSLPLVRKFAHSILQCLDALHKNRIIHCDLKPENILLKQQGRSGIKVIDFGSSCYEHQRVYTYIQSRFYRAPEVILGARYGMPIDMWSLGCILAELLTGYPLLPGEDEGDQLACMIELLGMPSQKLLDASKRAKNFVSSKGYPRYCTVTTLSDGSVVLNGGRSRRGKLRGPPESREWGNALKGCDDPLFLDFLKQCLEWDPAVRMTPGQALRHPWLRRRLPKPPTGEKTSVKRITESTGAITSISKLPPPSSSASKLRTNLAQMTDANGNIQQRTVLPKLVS
To be noted: at 1 µM.

In test [10] the target is T4, Dual specificity tyrosine-phosphorylation-regulated kinase 2 (Homo sapiens). Conditions: at 10 µM.
Test [11] addresses T5, Ephrin type-A receptor 1 (Homo sapiens) (UniProt P21709).
T5 sequence (whole entry): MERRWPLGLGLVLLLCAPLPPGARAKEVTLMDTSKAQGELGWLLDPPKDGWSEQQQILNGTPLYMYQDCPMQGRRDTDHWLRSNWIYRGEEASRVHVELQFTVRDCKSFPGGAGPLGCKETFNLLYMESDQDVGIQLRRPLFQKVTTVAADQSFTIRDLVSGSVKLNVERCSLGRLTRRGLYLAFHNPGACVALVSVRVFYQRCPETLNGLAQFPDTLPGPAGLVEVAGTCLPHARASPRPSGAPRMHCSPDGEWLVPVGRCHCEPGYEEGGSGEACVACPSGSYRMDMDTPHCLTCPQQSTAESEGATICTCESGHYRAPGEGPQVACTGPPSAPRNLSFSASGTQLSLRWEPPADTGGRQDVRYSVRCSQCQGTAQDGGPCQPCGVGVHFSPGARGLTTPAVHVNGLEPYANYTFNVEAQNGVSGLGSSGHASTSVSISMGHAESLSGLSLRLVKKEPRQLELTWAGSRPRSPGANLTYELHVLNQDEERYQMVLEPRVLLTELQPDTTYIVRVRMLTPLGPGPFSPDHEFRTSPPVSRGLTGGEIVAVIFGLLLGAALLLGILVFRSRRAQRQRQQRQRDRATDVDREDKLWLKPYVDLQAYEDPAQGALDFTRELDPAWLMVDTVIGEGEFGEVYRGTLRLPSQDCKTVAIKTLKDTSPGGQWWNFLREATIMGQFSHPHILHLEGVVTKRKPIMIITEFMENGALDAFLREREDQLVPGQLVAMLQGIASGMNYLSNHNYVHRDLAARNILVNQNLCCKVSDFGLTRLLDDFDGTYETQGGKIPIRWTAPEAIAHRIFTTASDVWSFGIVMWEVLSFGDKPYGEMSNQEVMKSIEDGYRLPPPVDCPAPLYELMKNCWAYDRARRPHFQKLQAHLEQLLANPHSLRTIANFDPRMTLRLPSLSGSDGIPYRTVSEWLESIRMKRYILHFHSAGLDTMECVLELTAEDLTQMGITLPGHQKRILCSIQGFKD
Conditions: at 1 µM.

Test [12] addresses T5, Ephrin type-A receptor 1 (Homo sapiens). Conditions: at 10 µM.
Test [13] has as its target Ephrin type-A receptor 2 (Homo sapiens) (UniProt P29317). Conditions: at 1 µM.
Test [14] shares this target. Conditions: at 10 µM.
Test [15] deals with T6, Ephrin type-A receptor 3 (Homo sapiens) (UniProt P29320).
T6 sequence (whole entry): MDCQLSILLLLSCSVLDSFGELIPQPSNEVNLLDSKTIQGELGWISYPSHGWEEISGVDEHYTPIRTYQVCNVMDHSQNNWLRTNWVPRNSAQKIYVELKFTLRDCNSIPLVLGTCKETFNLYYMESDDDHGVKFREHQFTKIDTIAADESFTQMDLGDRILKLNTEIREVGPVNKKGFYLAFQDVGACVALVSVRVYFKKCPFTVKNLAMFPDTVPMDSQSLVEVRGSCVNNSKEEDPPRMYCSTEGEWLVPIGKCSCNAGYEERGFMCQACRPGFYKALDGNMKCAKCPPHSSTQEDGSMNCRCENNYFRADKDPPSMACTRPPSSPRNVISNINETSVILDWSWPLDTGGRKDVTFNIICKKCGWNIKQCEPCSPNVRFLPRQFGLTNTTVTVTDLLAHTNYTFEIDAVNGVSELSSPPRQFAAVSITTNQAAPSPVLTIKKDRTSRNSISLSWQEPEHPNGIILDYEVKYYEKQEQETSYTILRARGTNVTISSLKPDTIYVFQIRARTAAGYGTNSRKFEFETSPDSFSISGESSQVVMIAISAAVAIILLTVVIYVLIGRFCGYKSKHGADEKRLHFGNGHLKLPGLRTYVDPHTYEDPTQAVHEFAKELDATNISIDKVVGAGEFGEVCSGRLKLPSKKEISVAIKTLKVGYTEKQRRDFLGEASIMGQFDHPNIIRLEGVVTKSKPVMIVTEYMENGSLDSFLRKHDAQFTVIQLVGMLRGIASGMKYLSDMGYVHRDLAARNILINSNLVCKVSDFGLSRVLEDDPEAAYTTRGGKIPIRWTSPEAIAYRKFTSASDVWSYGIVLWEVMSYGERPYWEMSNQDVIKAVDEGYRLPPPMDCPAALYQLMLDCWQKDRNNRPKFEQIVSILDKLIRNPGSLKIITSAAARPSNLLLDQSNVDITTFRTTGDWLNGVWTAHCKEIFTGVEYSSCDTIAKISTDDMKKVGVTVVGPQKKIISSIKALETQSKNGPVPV
Conditions: at 1 µM.

Test [16] deals with T3, Myotonin-protein kinase (Homo sapiens). To be noted: at 1 µM.
Test [17] deals with T7, Serine/threonine-protein kinase 17A (Homo sapiens) (UniProt Q9UEE5).
T7 sequence (whole entry): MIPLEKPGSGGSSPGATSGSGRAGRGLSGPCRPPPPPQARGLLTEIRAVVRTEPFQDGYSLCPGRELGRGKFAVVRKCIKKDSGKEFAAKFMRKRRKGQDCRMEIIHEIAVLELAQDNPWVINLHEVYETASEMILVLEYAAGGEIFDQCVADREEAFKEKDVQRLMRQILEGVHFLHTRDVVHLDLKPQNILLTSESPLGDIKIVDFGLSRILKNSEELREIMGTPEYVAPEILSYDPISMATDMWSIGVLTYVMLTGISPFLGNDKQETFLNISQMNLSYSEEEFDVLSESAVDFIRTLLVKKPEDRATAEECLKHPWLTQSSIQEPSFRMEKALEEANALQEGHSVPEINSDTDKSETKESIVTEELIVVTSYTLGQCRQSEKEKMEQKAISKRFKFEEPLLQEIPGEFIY
To be noted: at 1 µM.

In test [18] the target is T7, Serine/threonine-protein kinase 17A (Homo sapiens). To be noted: at 10 µM.

Ephrin type-A receptor 2 (Homo sapiens), sequence (P29317 whole entry): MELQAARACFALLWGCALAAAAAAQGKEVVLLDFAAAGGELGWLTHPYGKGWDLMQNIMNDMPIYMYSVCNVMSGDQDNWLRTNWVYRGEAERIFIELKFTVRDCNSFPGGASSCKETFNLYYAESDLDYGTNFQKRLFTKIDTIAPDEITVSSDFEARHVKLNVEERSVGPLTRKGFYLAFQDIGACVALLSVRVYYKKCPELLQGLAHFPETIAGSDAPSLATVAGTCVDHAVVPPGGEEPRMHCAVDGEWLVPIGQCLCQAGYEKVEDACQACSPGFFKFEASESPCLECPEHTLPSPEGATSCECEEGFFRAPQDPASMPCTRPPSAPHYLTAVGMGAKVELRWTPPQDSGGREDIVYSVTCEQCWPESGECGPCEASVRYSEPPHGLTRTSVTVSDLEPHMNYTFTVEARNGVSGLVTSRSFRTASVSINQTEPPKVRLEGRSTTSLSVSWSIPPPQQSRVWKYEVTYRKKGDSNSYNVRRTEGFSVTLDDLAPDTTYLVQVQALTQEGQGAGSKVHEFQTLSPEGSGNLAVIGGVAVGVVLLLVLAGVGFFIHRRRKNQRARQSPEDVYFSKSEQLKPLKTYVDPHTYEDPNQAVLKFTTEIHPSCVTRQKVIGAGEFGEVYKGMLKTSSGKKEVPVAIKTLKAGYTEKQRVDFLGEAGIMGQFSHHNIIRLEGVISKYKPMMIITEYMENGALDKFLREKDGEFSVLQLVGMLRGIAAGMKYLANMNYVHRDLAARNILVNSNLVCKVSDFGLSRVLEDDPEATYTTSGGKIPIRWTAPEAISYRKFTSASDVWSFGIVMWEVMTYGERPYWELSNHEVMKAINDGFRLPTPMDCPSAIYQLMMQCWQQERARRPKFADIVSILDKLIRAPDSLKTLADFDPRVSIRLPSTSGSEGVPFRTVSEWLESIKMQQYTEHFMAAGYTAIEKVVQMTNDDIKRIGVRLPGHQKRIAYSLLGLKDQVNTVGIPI
Death-associated protein kinase 1 (Homo sapiens), sequence (P53355 whole entry, looked up): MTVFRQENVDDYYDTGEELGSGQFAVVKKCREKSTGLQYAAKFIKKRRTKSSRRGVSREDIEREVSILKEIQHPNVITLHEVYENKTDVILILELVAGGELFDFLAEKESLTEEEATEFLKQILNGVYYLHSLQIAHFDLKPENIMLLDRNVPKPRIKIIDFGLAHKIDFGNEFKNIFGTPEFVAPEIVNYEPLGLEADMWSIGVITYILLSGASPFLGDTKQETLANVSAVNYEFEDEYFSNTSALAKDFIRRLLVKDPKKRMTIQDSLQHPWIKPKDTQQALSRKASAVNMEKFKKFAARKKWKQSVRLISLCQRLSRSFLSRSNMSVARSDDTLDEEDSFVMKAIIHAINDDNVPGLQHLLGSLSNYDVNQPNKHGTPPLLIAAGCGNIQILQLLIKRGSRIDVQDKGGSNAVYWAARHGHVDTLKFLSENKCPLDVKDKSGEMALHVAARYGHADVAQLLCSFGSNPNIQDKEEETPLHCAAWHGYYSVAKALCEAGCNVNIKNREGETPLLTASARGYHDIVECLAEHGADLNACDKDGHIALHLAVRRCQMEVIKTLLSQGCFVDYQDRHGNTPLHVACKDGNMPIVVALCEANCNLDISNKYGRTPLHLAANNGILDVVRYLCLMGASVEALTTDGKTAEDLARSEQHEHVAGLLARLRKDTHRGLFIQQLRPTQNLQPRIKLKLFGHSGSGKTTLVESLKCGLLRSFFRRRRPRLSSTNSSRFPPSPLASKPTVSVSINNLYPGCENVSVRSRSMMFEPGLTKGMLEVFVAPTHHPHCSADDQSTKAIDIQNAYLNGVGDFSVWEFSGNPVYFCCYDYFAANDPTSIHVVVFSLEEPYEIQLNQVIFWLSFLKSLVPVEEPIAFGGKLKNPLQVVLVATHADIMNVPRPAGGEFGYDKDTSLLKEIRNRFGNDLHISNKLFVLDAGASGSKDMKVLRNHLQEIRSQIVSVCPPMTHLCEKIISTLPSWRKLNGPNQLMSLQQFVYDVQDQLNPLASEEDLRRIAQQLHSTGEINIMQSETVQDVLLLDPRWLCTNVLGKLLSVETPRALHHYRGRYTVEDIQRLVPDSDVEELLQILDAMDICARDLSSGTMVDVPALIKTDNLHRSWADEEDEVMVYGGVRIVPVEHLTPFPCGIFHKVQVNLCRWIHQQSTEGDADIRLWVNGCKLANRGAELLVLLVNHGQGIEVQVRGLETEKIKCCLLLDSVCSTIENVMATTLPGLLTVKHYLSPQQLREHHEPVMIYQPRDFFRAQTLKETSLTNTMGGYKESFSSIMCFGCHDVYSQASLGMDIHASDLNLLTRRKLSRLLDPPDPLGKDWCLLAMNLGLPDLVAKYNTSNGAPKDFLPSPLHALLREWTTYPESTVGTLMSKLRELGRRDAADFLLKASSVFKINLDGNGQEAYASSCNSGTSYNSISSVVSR

`Cn1sc(=O)n(Cc2ccccc2)c1=O`: the residual activity – broadly, the signal under treatment as a percentage of the control signal – was found to be 80% in test [1]; 97% in test [2]; 99% in test [3]; 100% in [4]; 90% in test [5]; 78% in test [6]. Besides, the residual activity came out at 90% in test [7]; 81% in test [8]; 96% in test [9]; 82% in test [10]; 96% in [11]; 93% in test [12]. The residual activity in [13] came to 93%; in test [14], 92%; in [15] it was 87%.

Regarding `Nc1n[nH]c2nc3ccccc3nc12`, the residual activity in test [1] is 96%; in test [4] it was 98%; in test [5] it was 84%; in [16], 98%; in [8] it was 76%; in test [17] it was 86%. Further, the residual activity in [18] came out at 50%; in test [9], 92%; in [10], 41%; in test [11], 87%; in test [12], 83%; in test [15] it was 98%.

`Nc1nc(Nc2ccc(S(N)(=O)=O)cc2)nn1C(=O)c1c(F)cccc1F`: the residual activity in test [1] worked out at 96%; in test [2], 97%; in test [3], 77%; in test [4], 68%; in test [5], 25%; in test [17], 77%. For the same molecule, the residual activity in [18] was 47%; in [11], 58%; in test [12], 6%; in test [14], 39%.

Turning to `COc1ccc2c(c1)c(C1=C(c3c[nH]c4ccccc34)C(=O)NC1=O)cn2CCCN(C)C`, the residual activity was 76% in test [1]; 71% in test [2]; 32% in [3]; 54% in test [4]; 55% in [5]; 111% in test [6]. In addition, the residual activity in test [16] came out at 103%; in [8] it was 104%; in test [18] it was 27%; in [11] it was 71%; in test [12] it was 42%; in test [13], 104%. Also, the residual activity in test [14] came to 33%; in test [15] it was 106%.
